# Source: PubChem BioAssay
# The sample as a whole holds a higher share of hits than the screen did.
# FBPA Giardia inh: blocks Giardia fructose-bisphosphate aldolase activity; A8B2U2; purified Giardia FBPA; Potency, µM (series often up to 59.6 µM), for inactives: at the highest dose activity, negative = inhibition, actives largely listed as inhibitors; actives 0.71% (n = 290,000); AID 2451; further: potency means the concentration at half of the fitted maximal effect; on the % scale 0 is the no-effect control and ±100 the full control effect; nearly all actives have a fitted effect of over 55% in size
#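 40 nM FBPA preincubated 10 min at RT with compound (up to 57.5 uM final), then substrate plus GAPDH/TPI/NAD/arsenate coupling and diaphorase/resazurin added. Fluorescence read after 20 min at RT, 525/598 nm.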
# LmPK inh: LmPK (Leishmania mexicana) enzyme inhibition; purified LmPK, Kinase-Glo ATP luminescence, 1 h; Potency, µM (series often up to 57.5 µM), for inactives: top-dose activity change, negative = inhibition, actives largely listed as inhibitors; actives 0.37% (n = 290,000); AID 1721; further: potency means the concentration at half of the fitted maximal effect; on the % scale 0 is the no-effect control and ±100 the full control effect
# Target sequence (Q27686 whole entry, looked up): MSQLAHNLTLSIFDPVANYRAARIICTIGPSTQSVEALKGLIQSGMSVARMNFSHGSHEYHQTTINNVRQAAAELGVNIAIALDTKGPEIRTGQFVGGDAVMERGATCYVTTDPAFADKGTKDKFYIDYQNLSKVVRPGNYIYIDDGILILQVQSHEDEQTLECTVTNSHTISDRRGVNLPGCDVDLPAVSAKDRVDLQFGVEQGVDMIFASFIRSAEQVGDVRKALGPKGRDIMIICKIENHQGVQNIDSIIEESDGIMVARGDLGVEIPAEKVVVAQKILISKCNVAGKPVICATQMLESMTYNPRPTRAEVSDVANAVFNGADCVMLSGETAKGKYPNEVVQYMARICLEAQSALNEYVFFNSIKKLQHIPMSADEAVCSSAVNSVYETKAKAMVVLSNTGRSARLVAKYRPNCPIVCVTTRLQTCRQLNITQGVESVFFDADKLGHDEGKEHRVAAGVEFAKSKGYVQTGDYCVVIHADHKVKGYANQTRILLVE
#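 Screened at intermediate enzyme activity to detect both inhibitors and activators: LmPK at 0.1 nM, with a 0.5 nM enzyme column as activation reference. PEP 0.5 mM, ADP 0.1 mM; ATP detected by luminescence after 1 h.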
# TbPYK inhibitor: blocks Trypanosoma brucei pyruvate kinase | Q57TT1 | TbPYK enzyme, Kinase-Glo Plus ATP luminescence, 45 min | Potency, µM (highest dose often 76.8 µM), for inactives: top-dose activity, negative = inhibition, actives largely listed as inhibitors | actives 0.12% (n = 410,000) | AID 624173; further: potency means the concentration at half of the fitted maximal effect; on the % scale 0 is the no-effect control and ±100 the full control effect; nearly all actives have a fitted effect of over 50% in size
#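 TbPYK + substrate in 50 mM TEA pH 7.2, 100 mM KCl, 10 mM MgCl2, 0.05% BSA, 0.01% Tween-20; cpd pinned; ADP 130 uM final; 45 min RT; Kinase-Glo Plus 10 min; luminescence endpoint.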
# Cycloheximide cs: counter-screen hit for Shiga toxin inhibitors, cycloheximide; cell reporter, cycloheximide protein synthesis inhibition counterscreen; max response, %; actives 12% (n = 300,000); in the data active means max response mostly above about 13%, no sharp cut-off; inactive means mostly below about 14%; further: read at 38.3 µM for the half of the compounds with a filed dose; 0% is about no effect
# Sm TGR inh: blocks Schistosoma mansoni thioredoxin glutathione reductase; Q962Y6; purified TGR, DTNB reduction, TNB absorbance 405 nm; Potency, µM (doses to about 114 µM), for the others: at the top dose activity change, negative = inhibition, most hits filed as inhibitors; actives 3% (n = 360,000); further: potency means the concentration at half of the fitted maximal effect; on the % scale 0 is the no-effect control and ±100 the full control effect; nearly all actives have a fitted effect of over 60% in size
#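 Kinetic colorimetric format: TGR-catalysed, NADPH-driven DTNB reduction monitored via TNB absorbance. Enzyme dispensed at 20 nM; compound exposure 15 min at room temperature before reaction start.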
# Shiga toxin inh: inhibitors of Shiga toxin in Vero cells; Vero cells, Shiga toxin protein synthesis inhibition reporter; inhibition, % at 38.7 µM; actives 9.2% (n = 290,000); in the data active means inhibition mostly above about 28%, no sharp cut-off; inactive means mostly below about 43%; further: 0% is about no effect
# * marks the source's active call; other numbers are inactive results; ? = inconclusive; / = not tested or not shown; [ ] = dose if it differs, or a comment. Unless noted, the call rests on the fitted dose curve; in most records, active means well fitted curve in the direction sought with a large enough effect; inconclusive means small, poorly fitted or top-dose-only effect, or another doubt; inactive means no such curve, though single readings can be large; an effect the other way counts as inactive or inconclusive.
SMILES,FBPA Giardia inh,LmPK inh,TbPYK inhibitor,Cycloheximide cs,Sm TGR inh,Shiga toxin inh
CC(=O)OCC1=C(C(=O)O)N2C(=O)C(NC(=O)COc3ccc(F)cc3)C2SC1 (stereo unspecified),/,/,-2%,/,14µM*,/
CCOC(=O)CCc1c(C)c2cc3c(c(C)c2oc1=O)OCN(CCc1ccccc1OC)C3,/,/,0%,/,-28%,/
Cc1nn(C(=O)N(C)C)c(C)c1CN1C(=O)c2ccccc2C1=O,1%,1%,-19%,-1,-13%,-1
COc1ccc(-c2c(C)nn(-c3ccccc3)c2N)cc1OC,-3%,-4%,-13%,-2,6%,15
CC(=O)COc1ccc2c(C)c(C)c(=O)oc2c1,1%,-2%,-10%,52*,6%,79*
Cc1c(C(c2ccc(O)cc2)c2c(O)c3ccccc3oc2=O)c(=O)n(-c2ccccc2)n1C (stereo unspecified),16%,1%,-13%,-4,14µM*,15
Fc1ccc(-n2[nH]nnc2=S)cc1N1CCCC1,14%,3%,?,12,-30%,13
CC(C)Oc1ccc(C(=O)Nc2ccccc2N2CCOCC2)cc1,-3%,0%,-21%,-2,5%,19
CC(C)c1ccc(OCCCN2CCCC2)cc1,-30%,0%,9%,-2,4%,-2
CCC[C@H](NC(=O)[C@H](CC(C)C)N(C)C(=O)CNC(=O)[C@@H](NC(=O)[C@H](Cc1ccccc1)NC(=O)[C@H](CCCCN)NC(=O)[C@@H](N)CC(=O)O)C(C)C)C(N)=O,2%,/,/,-1,/,-12
CC(C)NC(=O)c1ccc(-c2ccccc2C(F)(F)F)o1,0%,5%,-3%,44*,-14%,93*
CN(C(=O)CCc1nc2ccccc2s1)c1ccccc1,7%,0%,2%,21*,-10%,1
COc1ccc(CCNC(=O)c2nc(-c3cccs3)no2)cc1OC,-4%,1%,-9%,-2,9%,7
O=C(Nc1ccc(Cl)cc1)C1C2CCCCC21 (stereo unspecified),-1%,2%,3%,48*,-4%,67*
COc1ccc(C(=O)OCCN2CCCCC2)cc1,-3%,8%,-2%,48*,14%,51*
COCCNC(=O)[C@@]1(Cc2ccccc2)C=C[C@@H](C)N1C(C)=O,3%,2%,6%,38*,-6%,45*
COc1ccc(/C=C/c2nc(-c3ccccc3O)n(-c3ccccc3)n2)cc1OC,/,/,2%,/,2%,/
COc1ccc2c(c1)c(=O)c(C(=O)c1ccc(F)cc1)cn2CC(=O)Nc1ccc2c(c1)OCCO2,/,/,1%,/,2%,/
COC(=O)[C@@H]1C[C@@]2(O)[C@@H](O)[C@@H](O)[C@@H](O)C[C@H]2N1Cc1ccc(Cl)cc1,-1%,-10%,8%,1,40µM*,25
Cn1cnc([N+](=O)[O-])c1Sc1ncn[nH]1,-18%,11%,-4%,-2,2.8µM*,-4
COc1cccc(NC(=O)c2nnn(Cc3cccc(C(F)(F)F)c3)c2N)c1,/,/,-3%,/,10%,/
O=C(NC(=S)Nc1ccc(N2CCCC2)cc1)c1ccccc1[N+](=O)[O-],0%,2%,-13%,13,-7%,40*
O=S(NCc1ccco1)C12CC3CC(CC(C3)C1)C2 (stereo unspecified),-12%,9%,-15%,-1,22µM*,-4
Clc1ccc(CSc2nnc(Cn3cnc4ccccc43)o2)cc1,-23%,9%,-6%,-5,-12%,-4
COc1ccccc1N1C(=O)CC(Sc2n[nH]c(-c3cccc(C)c3)n2)C1=O (stereo unspecified),-11%,-11%,?,-2,0.63µM*,9
SMILES,FBPA Giardia inh,LmPK inh,TbPYK inhibitor,Cycloheximide cs,Sm TGR inh,Shiga toxin inh
O=C(NC1CCCC1)c1sc(=S)n2c1[nH]c(=O)c1ccccc12,-6%,22µM*,-3%,-2,3%,-7
COc1cc(/C=N\NC(C)=O)ccc1OC/C=C/c1ccccc1,17%,1%,-1%,-1,-28%,-5
O=C(NC1=C(Nc2ccc(Cl)cc2)C(=O)c2ccccc2C1=O)c1ccccc1,?,?,?,24*,6.3µM*,38
CSc1nc(N)c(C(=O)Nc2ccc([N+](=O)[O-])cc2)s1,5%,4%,3%,32*,?,50*
COc1cc(NC(=O)C2=C(N3CCOCC3)/C(=C\c3ccc(N(C)C)cc3)CCC2)cc(OC)c1OC,-6%,-1%,-21%,46*,-22%,77*
O=C(NCCCN1CCOCC1)c1ccc(Cl)cc1Cl,7%,2%,-1%,17*,0%,23
CCOC(=O)C1CCN(C(=O)C2CCN(C3=NS(=O)(=O)C(c4ccc(C)cc4)=C3CC)CC2)CC1,/,/,6%,/,1%,/
O=C(Nc1ccc(F)cc1)C1CCN(c2nc3ccccc3nc2C(F)(F)F)CC1,/,/,2%,/,10%,/
O=C(Nc1ccc2c(c1)CCCN2C(=O)c1cccs1)c1c(F)cccc1Cl,-7%,3%,-7%,-3,-13%,-2
CC(Sc1nc2ccccc2[nH]1)C(=O)O (stereo unspecified),-9%,5%,-1%,-3,-3%,-15
O=C(NCc1ccccc1)c1ccc(Cl)cc1,-1%,-1%,4%,17,7%,12
CCCn1c2ccccc2c2cnn(CC(=O)Nc3cc(C)c(Cl)cc3OC)c(=O)c21,/,/,7%,/,-12%,/
O=C(c1cc(-c2cccc(Cl)c2)on1)N1CCN(c2ccc(F)cc2)CC1,-2%,-5%,5%,-3,-3%,-19
Fc1ccc(-n2nnc(-c3cnc4ccccc4c3)n2)cc1,5%,?,-9%,46*,-18%,62*
O=C1CN(C(=O)/C=C/c2ccc(Cl)cc2Cl)CCN1,2%,-1%,2%,34*,1%,59*
CCOC(=O)C1CCN(C(=O)COC(=O)c2cccc(F)c2)CC1,-1%,-10%,4%,22*,2%,72*
c1ccc(-c2ccc(-c3cn4c(n3)CCC4)cc2)cc1,-6%,-30%,-9%,37*,0%,58*
O=C(c1ccc(Br)o1)N1CCc2ccccc21,1%,14µM*,/,44*,6%,87*
Cc1c(CCC(=O)NCCc2ccccc2)c(=O)oc2cc(O)ccc12,/,/,0%,/,0%,/
COc1cccc(C(=O)Nc2ccc3c(C)cc(=O)oc3c2)c1,3%,3%,2%,62*,-3%,115*
CCOC1=C2[C@@H](CN(S(=O)(=O)c3ccc(C)cc3)[C@H]2c2ccccc2F)[C@H]2C(=O)NC(=O)[C@H]2C1,/,/,-4%,/,/,/
CC(C)c1ccc(CNc2nc(-c3ccco3)nn2C(=O)c2ccc([N+](=O)[O-])cc2)cc1,/,/,-1%,/,-5%,/
Cc1ccc(C)c(-n2c(-c3ccc4c(c3)OCO4)n[nH]c2=S)c1,23%,4µM*,5µM*,2,24%,15
Cc1ccc(S(=O)(=O)N(Cc2ccccc2)c2ccccc2C(=O)NCc2ccco2)cc1,-5%,3%,-10%,25*,?,31
